According to PubChem BioAssay (Tox21):
Results filed as inconclusive are left out. Activity calls are given as the source filed them. Unless noted, calls follow the shape of the full dose curve.

Columns and labels:
[1] = qHTS assay to identify small molecule antagonists of the sonic hedgehog signaling (Shh) pathway (AID 1259369); also: nearly all actives have a fitted effect of over 45% in size; also: potency is read from the fitted curve at half-maximal effect
Summary of the method: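 NIH/3T3-derived 3T3Gli1-Luc cells with stably integrated Gli1-Luc reporter were preincubated 4hr at 37 C, then given compounds in DMSO plus Shh conditioned medium and incubated 24hr. Firefly luciferase luminescence read after 30min reagent at room temperature.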

[2] = qHTS assay to identify small molecule agonists of the estrogen receptor beta (ER-beta) signaling pathway - cell viability counter screen (AID 1259380; active = well fitted curve in the direction sought with a large enough effect in the repeat runs; an effect the other way counts as inactive or inconclusive; also: nearly all actives have a fitted effect of over 30% in size; also: potency is read from the fitted curve at half-maximal effect)
Summary of the method: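 ER-beta-UAS-bla HEK293T cells in medium with 2% charcoal-stripped FBS were preincubated 6 hr at 37C, dosed with compound in DMSO for 16 hr, then after the bla read, CellTiter-Glo was added for 30 min at room temperature; luminescence recorded.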

[3] = biological target: Estrogen receptor (Homo sapiens) (UniProt P03372); assay: qHTS assay to identify small molecule agonists of the estrogen receptor alpha (ER-alpha) signaling pathway in the presence of an antagonist (AID 1259383); also: top concentration of the series differs between compounds; nearly all actives have a fitted effect of over 15% in size
Chain of Estrogen receptor (Homo sapiens) (P03372 whole entry, looked up): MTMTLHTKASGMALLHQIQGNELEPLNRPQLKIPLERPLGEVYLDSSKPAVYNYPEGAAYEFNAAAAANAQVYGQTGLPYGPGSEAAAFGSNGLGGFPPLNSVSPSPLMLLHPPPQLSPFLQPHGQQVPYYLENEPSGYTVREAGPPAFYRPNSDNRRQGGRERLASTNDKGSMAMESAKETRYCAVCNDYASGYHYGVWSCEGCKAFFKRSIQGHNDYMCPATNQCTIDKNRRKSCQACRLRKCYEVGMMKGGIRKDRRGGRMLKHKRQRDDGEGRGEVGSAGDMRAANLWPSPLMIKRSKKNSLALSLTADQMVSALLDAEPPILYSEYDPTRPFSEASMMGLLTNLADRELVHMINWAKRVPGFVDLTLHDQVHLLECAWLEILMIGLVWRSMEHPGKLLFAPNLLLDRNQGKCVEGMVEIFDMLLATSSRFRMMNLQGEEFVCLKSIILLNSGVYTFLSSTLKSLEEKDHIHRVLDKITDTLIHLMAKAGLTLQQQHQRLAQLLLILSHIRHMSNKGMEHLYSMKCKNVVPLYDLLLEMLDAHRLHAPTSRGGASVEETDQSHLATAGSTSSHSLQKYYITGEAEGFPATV
Summary of the method: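 VM7Luc4E2 cells (endogenous full-length ER-alpha, 4×ERE-luciferase) were precultured 5 days in phenol red-free medium with 10% charcoal-stripped FBS, given 10.0nM ICI-182,780 (final), then treated with compounds at 15 concentrations for 22hr at 37C; luminescence read with ONE-Glo.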

[4] = qHTS assay to identify small molecule agonists or antagonists of the thyroid stimulating hormone receptor (TSHR) signaling pathway - wild type cell line counter screen (AID 1259384)
Summary of the method: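 Wild-type HEK293 cells were plated 18 h at 37 C/5% CO2, pin-dosed with compound plus Ro20-1724 medium, held 30 min at room temperature, then given cAMP-d2 and anti-cAMP-cryptate; fluorescence was read after 1 h. Fifteen concentrations, triplicate.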

[5] = biological target: Thyrotropin receptor (Homo sapiens) (UniProt P16473); assay: qHTS assay to identify small molecule antagonists of the thyroid stimulating hormone receptor (TSHR) signaling pathway (AID 1259385); also: nearly all actives have a fitted effect of over 20% in size; also: potency is read from the fitted curve at half-maximal effect
Chain of Thyrotropin receptor (Homo sapiens) (P16473 whole entry, looked up): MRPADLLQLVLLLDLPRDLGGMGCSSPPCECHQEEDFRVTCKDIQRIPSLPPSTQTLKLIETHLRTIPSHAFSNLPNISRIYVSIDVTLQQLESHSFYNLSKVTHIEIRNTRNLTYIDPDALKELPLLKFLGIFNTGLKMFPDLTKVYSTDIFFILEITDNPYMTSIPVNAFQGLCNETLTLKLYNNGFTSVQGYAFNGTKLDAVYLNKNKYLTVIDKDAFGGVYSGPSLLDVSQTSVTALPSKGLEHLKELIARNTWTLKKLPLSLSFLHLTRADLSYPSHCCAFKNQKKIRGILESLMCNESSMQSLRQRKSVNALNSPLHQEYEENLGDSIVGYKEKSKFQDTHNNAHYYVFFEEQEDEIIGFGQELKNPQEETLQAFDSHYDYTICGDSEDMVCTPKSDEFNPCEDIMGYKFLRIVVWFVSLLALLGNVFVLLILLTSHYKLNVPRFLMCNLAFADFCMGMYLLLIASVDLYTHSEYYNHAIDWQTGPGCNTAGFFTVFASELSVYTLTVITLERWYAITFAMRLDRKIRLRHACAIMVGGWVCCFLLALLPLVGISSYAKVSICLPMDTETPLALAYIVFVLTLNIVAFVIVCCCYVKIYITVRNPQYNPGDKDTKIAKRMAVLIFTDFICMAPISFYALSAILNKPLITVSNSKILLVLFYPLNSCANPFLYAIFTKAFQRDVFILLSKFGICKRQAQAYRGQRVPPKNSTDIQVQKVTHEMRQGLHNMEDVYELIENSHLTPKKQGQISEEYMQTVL
Summary of the method: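 TSHR-HEK293 cells were plated and held 18 h at 37C/5% CO2, then given compound plus Ro20-1724 and stimulated with TSH at 1.5 ng/mL final. After 30 min at room temperature, cAMP was detected with cAMP-d2/anti-cAMP-cryptate (1 h) by fluorescence.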

[6] = qHTS assay to identify small molecule agonists of the estrogen receptor alpha (ER-alpha) signaling pathway in the presence of an antagonist - cell viability counter screen (AID 1259386; active = well fitted curve in the direction sought with a large enough effect in the repeat runs; an effect the other way counts as inactive or inconclusive;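 also: series mostly up to about 92 µM; cells exposed to compounds for 22 h at 37 °C before the viability read; nearly all actives have a fitted effect of over 30% in size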)
Summary of the method: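 VM7Luc4E2 cells (endogenous full-length ER-alpha, 4×ERE-luciferase) were held 5 days in phenol red-free medium with 10% charcoal-stripped FBS, plated, then given 10.0nM ICI-182,780 and compounds at 15 concentrations for 22hr at 37C; viability read by CellTiter-Fluor fluorescence.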

[7] = biological target: Progesterone receptor (Homo sapiens) (UniProt P06401); assay: qHTS assay to identify small molecule agonists of the progesterone receptor (PR) signaling pathway (AID 1346784); also: nearly all actives have a fitted effect of over 30% in size
Chain of Progesterone receptor (Homo sapiens) (P06401 whole entry, looked up): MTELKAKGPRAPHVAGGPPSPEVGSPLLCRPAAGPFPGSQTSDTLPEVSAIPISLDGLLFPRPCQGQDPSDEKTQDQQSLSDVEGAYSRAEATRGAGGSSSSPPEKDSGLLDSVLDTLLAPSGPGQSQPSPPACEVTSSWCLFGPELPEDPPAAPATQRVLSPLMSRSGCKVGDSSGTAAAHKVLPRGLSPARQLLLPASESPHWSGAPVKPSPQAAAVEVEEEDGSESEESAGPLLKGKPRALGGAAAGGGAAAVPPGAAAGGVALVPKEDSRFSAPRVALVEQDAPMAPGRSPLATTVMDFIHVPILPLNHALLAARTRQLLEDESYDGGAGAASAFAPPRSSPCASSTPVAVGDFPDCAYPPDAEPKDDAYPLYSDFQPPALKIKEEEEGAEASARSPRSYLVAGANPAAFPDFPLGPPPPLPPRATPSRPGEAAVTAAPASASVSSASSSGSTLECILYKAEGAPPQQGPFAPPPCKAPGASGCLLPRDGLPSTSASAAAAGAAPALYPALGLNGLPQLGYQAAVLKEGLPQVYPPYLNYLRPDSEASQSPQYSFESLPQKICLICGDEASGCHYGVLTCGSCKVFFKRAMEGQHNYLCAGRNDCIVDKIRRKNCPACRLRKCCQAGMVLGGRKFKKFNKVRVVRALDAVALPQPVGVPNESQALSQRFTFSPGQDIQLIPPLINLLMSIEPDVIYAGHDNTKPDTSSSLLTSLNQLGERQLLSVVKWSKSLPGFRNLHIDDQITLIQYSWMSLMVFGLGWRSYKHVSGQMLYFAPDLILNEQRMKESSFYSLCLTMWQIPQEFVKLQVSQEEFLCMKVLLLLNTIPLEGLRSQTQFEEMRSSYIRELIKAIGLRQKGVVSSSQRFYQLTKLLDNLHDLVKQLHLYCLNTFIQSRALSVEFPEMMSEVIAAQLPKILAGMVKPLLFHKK
Summary of the method: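 The screen uses PR-UAS-bla HEK 293T cells in charcoal-stripped serum (2%). Compounds are applied for 16 hr at 37C after a 6 hr pre-incubation, and reporter activity is detected with a FRET beta-lactamase substrate after 2 hr at room temperature.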

[8] = biological target: Progesterone receptor (Homo sapiens) (UniProt P06401); assay: qHTS assay to identify small molecule antagonists of the progesterone receptor (PR) signaling pathway (AID 1346795; active = well fitted inhibition curve with a large enough effect in the signal ratio in the repeat runs, not every such curve was filed as active; the % refers to the signal ratio; also: potency is read from the fitted curve at half-maximal effect)
Summary of the method: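 After 6 hr plating at 37C in 2% stripped-serum medium, PR-UAS-bla HEK293T cells got compounds, then 1 nM R5020. Sixteen hours later, LiveBLAzer substrate was applied for 2 hr at room temperature and fluorescence was recorded.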

[9] = qHTS assay to identify small molecule agonists of the progesterone receptor (PR) signaling pathway - cell viability counter screen (AID 1346799); also: nearly all actives have a fitted effect of over 45% in size; also: potency is read from the fitted curve at half-maximal effect
Summary of the method: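 Viability was scored by ATP luminescence (CellTiter-Glo, 30 min, room temperature) in the same wells used for the reporter readout, after 16 hr compound exposure of PR-UAS-bla HEK293T cells.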

[10] = qHTS assay to identify small molecule antagonists of the TGF-beta/Smad signaling pathway - cell viability counter screen (AID 1346824; active = well fitted curve in the direction sought with a large enough effect in the repeat runs; an effect the other way counts as inactive or inconclusive; also: nearly all actives have a fitted effect of over 50% in size)
Summary of the method: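 SBE-bla HEK 293T cells were plated overnight at 37 C, then given compounds in DMSO plus TGF-beta1 (added as 0.25 ng/mL solution) for 5 hr. After the bla read, CellTiter-Glo was added to the same wells and luminescence read after 30 min at room temperature.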

[11] = qHTS assay to identify small molecule agonists of the TGF-beta/Smad signaling pathway - cell viability counter screen (AID 1346829; active = well fitted curve in the direction sought with a large enough effect in the repeat runs; an effect the other way counts as inactive or inconclusive; also: top concentration of the series differs between compounds; nearly all actives have a fitted effect of over 45% in size)
Summary of the method: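 In parallel with the Smad reporter read, viability of HEK 293T cells stably carrying SBE-bla is quantified by ATP luminescence following 5 hr compound treatment.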

[12] = qHTS assay to identify small molecule agonists of the TGF-beta/Smad signaling pathway (AID 1346859; active = well fitted activation curve with a large enough effect in the signal ratio in the repeat runs, not every such curve was filed as active; the % refers to the signal ratio; also: series mostly up to about 77 µM)
Summary of the method: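 Dual-wavelength fluorescence (460/530 nm emission) quantified beta-lactamase expression under the Smad binding element in HEK 293T cells following 5 hr compound treatment at 37 C.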

[13] = biological target: Androgen receptor (Homo sapiens) (UniProt P10275); assay: qHTS assay to identify small molecule agonists of the androgen receptor (AR) signaling pathway in the presence of an antagonist (AID 1259381); also: nearly all actives have a fitted effect of over 15% in size
Chain of Androgen receptor (Homo sapiens) (P10275 whole entry, looked up): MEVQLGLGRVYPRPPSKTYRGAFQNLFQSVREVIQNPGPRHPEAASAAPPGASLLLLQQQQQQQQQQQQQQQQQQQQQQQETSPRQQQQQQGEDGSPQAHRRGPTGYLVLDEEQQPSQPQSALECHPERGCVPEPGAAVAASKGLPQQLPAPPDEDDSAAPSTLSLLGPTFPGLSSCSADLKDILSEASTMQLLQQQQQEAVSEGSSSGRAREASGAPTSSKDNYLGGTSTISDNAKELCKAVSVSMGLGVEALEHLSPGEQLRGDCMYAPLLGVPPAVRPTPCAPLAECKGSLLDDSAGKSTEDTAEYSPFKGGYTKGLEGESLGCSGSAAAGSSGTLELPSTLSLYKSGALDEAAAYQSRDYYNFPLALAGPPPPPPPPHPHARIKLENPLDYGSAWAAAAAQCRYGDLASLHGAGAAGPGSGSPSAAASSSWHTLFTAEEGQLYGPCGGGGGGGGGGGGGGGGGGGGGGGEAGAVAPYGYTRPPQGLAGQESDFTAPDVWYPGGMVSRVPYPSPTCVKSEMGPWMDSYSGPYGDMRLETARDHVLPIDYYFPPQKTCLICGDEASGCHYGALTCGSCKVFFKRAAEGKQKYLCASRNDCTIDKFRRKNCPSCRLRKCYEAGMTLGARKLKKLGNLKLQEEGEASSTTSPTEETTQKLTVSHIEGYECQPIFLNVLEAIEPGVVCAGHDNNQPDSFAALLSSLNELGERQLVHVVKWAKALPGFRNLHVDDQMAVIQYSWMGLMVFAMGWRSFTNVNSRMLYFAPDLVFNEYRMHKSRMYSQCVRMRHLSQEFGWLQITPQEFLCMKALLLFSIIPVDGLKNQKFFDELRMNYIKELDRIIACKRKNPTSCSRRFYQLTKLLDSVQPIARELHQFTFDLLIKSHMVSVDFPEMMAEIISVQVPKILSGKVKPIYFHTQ
Summary of the method: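 MDA-kb2 human breast carcinoma cells carrying an MMTV-luciferase reporter (AR- and GR-responsive) were treated with compounds at 15 concentrations plus 3.0uM final nilutamide for 16hr at 37C without CO2; luminescence was read after ONE-Glo addition.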

[14] = qHTS assay to identify small molecule antagonists of the estrogen receptor beta (ER-beta) signaling pathway - cell viability counter screen (AID 1259382; active = well fitted curve in the direction sought with a large enough effect in the repeat runs; an effect the other way counts as inactive or inconclusive;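 also: HEK293T cells carrying ER-beta-UAS-bla reporter stimulated with estradiol; series mostly up to about 92 µM; nearly all actives have a fitted effect of over 55% in size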)
Summary of the method: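 ER-beta-UAS-bla HEK293T cells (2,000/well, 2% charcoal-stripped FBS) were pre-incubated 6 hr at 37C, then given compound plus 1nM final 17-beta-estradiol for 16 hr. Viability was read in the same wells by CellTiter-Glo luminescence after 30 min at room temperature.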

[15] = qHTS assay to identify small molecule antagonists of the progesterone receptor (PR) signaling pathway - cell viability counter screen (AID 1346798; active = well fitted curve in the direction sought with a large enough effect in the repeat runs; an effect the other way counts as inactive or inconclusive; also: nearly all actives have a fitted effect of over 50% in size; also: potency is read from the fitted curve at half-maximal effect)
Summary of the method: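 Viability was determined by ATP-based luminescence (CellTiter-Glo) in PR-UAS-bla HEK293T cells cultured in 2% charcoal-stripped serum and incubated 16 hr with compounds under R5020 stimulation.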

[16] = qHTS assay to identify small molecule agonists of the androgen receptor (AR) signaling pathway in the presence of an antagonist - cell viability counter screen (AID 1259379; active = well fitted curve in the direction sought with a large enough effect in the repeat runs; an effect the other way counts as inactive or inconclusive; also: series mostly up to about 92 µM; nearly all actives have a fitted effect of over 25% in size)
Summary of the method: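 MDA-kb2 human breast carcinoma cells (stable MMTV-luciferase, AR/GR responsive) were seeded 3,000 cells/well, pre-incubated 5 hr at 37C without CO2, then given 3.0uM nilutamide and compounds at 15 concentrations for 16 hr. Viability was read by CellTiter-Fluor fluorescence.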

[17] = biological target: Thyrotropin-releasing hormone receptor (Homo sapiens) (UniProt P34981); assay: qHTS assay to identify small molecule antagonists of the thyrotropin-releasing hormone receptor (TRHR) signaling pathway (AID 1346877; active = well fitted inhibition curve with a large enough effect in the repeat runs, not every such curve was filed as active; also: series mostly up to about 51 µM)
Chain of Thyrotropin-releasing hormone receptor (Homo sapiens) (P34981 whole entry, looked up): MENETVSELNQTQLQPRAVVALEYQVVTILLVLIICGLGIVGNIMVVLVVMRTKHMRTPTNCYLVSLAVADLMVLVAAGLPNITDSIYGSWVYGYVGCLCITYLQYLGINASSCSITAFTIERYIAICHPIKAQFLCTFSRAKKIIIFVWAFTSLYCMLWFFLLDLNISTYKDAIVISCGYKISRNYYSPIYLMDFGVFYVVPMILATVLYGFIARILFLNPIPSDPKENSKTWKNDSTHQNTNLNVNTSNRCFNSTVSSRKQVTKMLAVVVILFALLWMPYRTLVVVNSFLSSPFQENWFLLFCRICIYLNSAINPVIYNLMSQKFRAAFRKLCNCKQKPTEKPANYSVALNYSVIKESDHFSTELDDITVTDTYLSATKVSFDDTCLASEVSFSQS
Summary of the method: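 TRHR-expressing HEK293 cells were seeded, cultured 18 h at 37 °C, then loaded with calcium dye for 2 h. Compounds were pre-incubated 5 min at room temperature before 1 nM TRH (final) was added, and kinetic fluorescence was recorded for 3 min.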

[18] = biological target: Thyrotropin-releasing hormone receptor (Homo sapiens) (UniProt P34981); assay: qHTS assay to identify small molecule agonists of the thyrotropin-releasing hormone receptor (TRHR) signaling pathway (AID 1346891); also: series mostly up to about 58 µM
Summary of the method: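 Kinetic fluorescence (3 min, 1 s intervals) reported intracellular calcium after compound transfer onto TRHR-Hek293 cells pre-loaded with dye for 2 h at 37 °C.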

Measured: Potency

CN1CCC(=C2c3ccccc3C=Cc3ccccc32)CC1
active: [1] 0.335 µM | [2] 26.6 µM
not listed: [13] | [14] | [15] | [16] | [17] | [18]
inactive: all other assays above

COC(=O)CSc1cc(N=c2sc(=O)n3n2CCCC3)c(F)cc1Cl
inactive: [1] | [2] | [13] | [14] | [4] | [5] | [6] | [7] | [15] | [11]

CCOC(=O)[C@H](CCc1ccccc1)N[C@H]1CCc2ccccc2N(CC(=O)O)C1=O
active: [5] 29.8 µM | [15] 21.1 µM | [9] 21.1 µM
not listed: [2] | [3] | [8] | [12] | [13] | [14]
inactive: all other assays above

Cc1cc(O)ccc1N
active: [1] 17.3 µM | [2] 48.8 µM
not listed: [5] | [6] | [8] | [14] | [15] | [16]
inactive: all other assays above

COC(Cc1ccccc1)OC
not listed: [13] | [16]
inactive: all other assays above

O=C1[C@H](CC[C@H](O)c2ccc(F)cc2)[C@@H](c2ccc(O)cc2)N1c1ccc(F)cc1
active: [8] 23.7 µM
not listed: [2] | [7] | [9] | [13] | [15] | [17] | [18]
inactive: all other assays above

CC(C)c1ccc2c(C(C)C)cc(C(C)C)c(S(=O)(=O)O)c2c1
not listed: [2] | [7] | [14] | [15] | [16]
inactive: all other assays above

CCCCC(CC)(CO)CO
not listed: [2] | [3] | [9] | [13]
inactive: all other assays above

CC(=O)c1c(C)c([N+](=O)[O-])c(C(C)(C)C)c([N+](=O)[O-])c1C
inactive: [1] | [16] | [4] | [5] | [6] | [7] | [15] | [10] | [11] | [12]

C#CCOC(=O)[C@@H](C)Oc1ccc(Oc2ncc(Cl)cc2F)cc1
not listed: [2] | [9] | [13]
inactive: all other assays above
